In the supplement of paper PMC11537057:
Counter-ions that a name gives are not always drawn. ± gives the standard deviation of the averaged measurements. Whole data set: some 1,700 compounds, median “cell number in HSV-1-infected wells relative to infected DMSO wells (H2B-RFP signal)” near 100, cut for the highest 2% near 140. This is one part of a sample in which the highest values are shown more often than they occur.

The molecules below were run on A549 infected with HSV-1 (assay: cell number in HSV-1-infected wells relative to infected DMSO wells (H2B-RFP signal); higher = more surviving cells (uninfected or antiviral-protected wells give about 200%; low = toxicity)). Details: 10 µM; 48 h; MOI: 0.1.
Experimental: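 Selleck FDA-approved library (L1300) screened in duplicate at 10 µM on A549 H2B-mRuby cells in 384-well plates, infected with HSV-1 strain 17 YFP-ICP4 at MOI 0.1 one hour before drug addition. Imaged after 2 days at 37°C. Cell growth (H2B-RFP) and infection (ICP4-YFP) are expressed as % of DMSO-treated wells. Hits: growth >90% and infection <20% of DMSO.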

Going from Cc1c(O)cccc1C(=O)N[C@@H](CSc1ccccc1)[C@H](O)CN1C[C@H]2CCCC[C@H]2C[C@H]1C(=O)NC(C)(C)C [Nelfinavir Mesylate] to CC(C)C[C@H](NC(=O)[C@@H](NC(=O)c1cccc(-c2ccccc2)n1)[C@@H](C)O)B(O)O, the “cell number in HSV-1-infected wells” value falls from 157 ± 33% to 79.7 ± 13%.

Going from CC(C)(CO)C(O)C(=O)NCCC(=O)O [Calcium D-Panthotenate] to CCOC(=O)[C@H]1O[C@@H]1C(=O)N[C@@H](CC(C)C)C(=O)NCCC(C)C [Aloxistatin], the “cell number in HSV-1-infected wells” value rises from 118 ± 22% to 150.2 ± 0.33%.

Going from N[C@@H](CS)C(=O)O [L-Cysteine HCl] to CC(O)C(=O)O.N (centres undefined) [Ammonium lactate], the “cell number in HSV-1-infected wells” value falls from 129 ± 9.3% to 91.3 ± 9.4%.

First: CCCCS(=O)(=O)N[C@@H](Cc1ccc(OCCCCC2CCNCC2)cc1)C(=O)O [Tirofiban Hydrochloride]
Second: COc1ccc(C[C@H](N)C(=O)N[C@H]2[C@@H](O)[C@H](n3cnc4c(N(C)C)ncnc43)O[C@@H]2CO)cc1 [Puromycin 2HCl]
The “cell number in HSV-1-infected wells” value of the first is higher: 128 ± 12% for the first, 41.2 ± 1.6% for the second.

Compared with Nc1ccn(C[C@@H](CO)OCP(=O)(O)O)c(=O)n1 [Cidofovir], Nc1ccn([C@@H]2O[C@H](CO)[C@@H](O)[C@@H]2O)c(=O)n1 [Cytarabine] is lower in “cell number in HSV-1-infected wells” value: 164 ± 11% for the first, 44.2 ± 11% for the second.

Nc1ccn([C@H]2CC[C@@H](CO)O2)c(=O)n1 [Zalcitabine] and O=c1[nH]cnc2c1ncn2[C@H]1CC[C@@H](CO)O1 [Didanosine] are within error of each other in “cell number in HSV-1-infected wells” value: 105 ± 7% for the first, 99.6 ± 8.7% for the second.

Compared with Nc1ccn([C@@H]2O[C@H](CO)[C@@H](O)[C@@H]2O)c(=O)n1 [Cytarabine hydrochloride], O=c1[nH]cnc2c1ncn2[C@@H]1O[C@H](CO)[C@@H](O)[C@H]1O [Inosine] is higher in “cell number in HSV-1-infected wells” value: 51.7 ± 21% for the first, 126 ± 7.8% for the second.

First: Nc1c(Br)cc(Br)cc1CN[C@H]1CC[C@H](O)CC1 [Ambroxol]
Second: C=C1[C@H](CO)[C@@H](O)C[C@@H]1n1cnc2c(=O)[nH]c(N)nc21 [Entecavir]
The “cell number in HSV-1-infected wells” value of the first is lower: 63.56 ± 0.013% for the first, 130 ± 39% for the second.

Nc1c(Br)cc(Br)cc1CN[C@H]1CC[C@H](O)CC1 [Ambroxol HCl] and C=C1[C@H](CO)[C@@H](O)C[C@@H]1n1cnc2c(=O)[nH]c(N)nc21 [Entecavir Hydrate] are within error of each other in “cell number in HSV-1-infected wells” value: 117 ± 21% for the first, 150 ± 12% for the second.

First: O=C1/C(=C2\Nc3ccc(S(=O)(=O)O)cc3C2=O)Nc2ccc(S(=O)(=O)O)cc21 [Indigo carmine]
Second: CC(=O)c1cc2c(o1)C(=O)c1ccccc1C2=O [Napabucasin]
The “cell number in HSV-1-infected wells” value of the first is higher: 126 ± 4.3% for the first, 27.4 ± 21% for the second.

OC[C@@H](O)CN1CCN(c2ccccc2)CC1 [Levodropropizine] and Cc1cc(-c2ccccc2)nnc1NCCN1CCOCC1 [Minaprine dihydrochloride] are within error of each other in “cell number in HSV-1-infected wells” value: 99.4 ± 1.6% for the first, 94.3 ± 12% for the second.

First: CCC1(c2c[nH]cn2)Cc2ccccc2C1 [Atipamezole hydrochloride]
Second: CN1CCC(=C2c3ccccc3CCn3c(C=O)cnc32)CC1 [Alcaftadine]
The “cell number in HSV-1-infected wells” value of the first is lower: 95.8 ± 8.9% for the first, 127.9 ± 0.97% for the second.

CCC1(c2c[nH]cn2)Cc2ccccc2C1 [Atipamezole] and CN(C)CCC(c1ccc(Cl)cc1)c1ccccn1 (centres undefined) [Chlorpheniramine Maleate] are within error of each other in “cell number in HSV-1-infected wells” value: 103 ± 19% for the first, 94.3 ± 16% for the second.

CCCCC(CC)COC(=O)C(C#N)=C(c1ccccc1)c1ccccc1 (centres undefined) [Octocrylene] and CN(C)CCOC(c1ccccc1)c1ccccc1 [Diphenhydramine HCl] are within error of each other in “cell number in HSV-1-infected wells” value: 115 ± 4.8% for the first, 102 ± 25% for the second.

C[C@]1(COc2ccc(N3CCC(Oc4ccc(OC(F)(F)F)cc4)CC3)cc2)Cn2cc([N+](=O)[O-])nc2O1 [Delamanid] and Cc1ccccc1-c1cc(N2CCN(C)CC2)ncc1N(C)C(=O)C(C)(C)c1cc(C(F)(F)F)cc(C(F)(F)F)c1 [Netupitant] are within error of each other in “cell number in HSV-1-infected wells” value: 117 ± 18% for the first, 146 ± 30% for the second.

OC[C@@H](O)[C@@H](O)[C@H](O)[C@H](O)CO [D-Mannitol] and OC[C@@H](O)[C@@H](O)[C@H](O)[C@@H](O)CO [Sorbitol] are within error of each other in “cell number in HSV-1-infected wells” value: 107 ± 11% for the first, 97.2 ± 17% for the second.

First: OC[C@@H](O)[C@H](O)[C@@H](O)CO [Xylitol]
Second: Nc1nc2c(ncn2COC(CO)CO)c(=O)[nH]1 [Ganciclovir]
The “cell number in HSV-1-infected wells” value of the first is lower: 146 ± 3% for the first, 192.4 ± 0.4% for the second.

Cn1nnc(-c2ccc(-c3ccc(N4C[C@H](CO)OC4=O)cc3F)cn2)n1 [Tedizolid] and O=C(O)c1cccc(-c2noc(-c3ccccc3F)n2)c1 [Ataluren (PTC124)] are within error of each other in “cell number in HSV-1-infected wells” value: 104 ± 5.8% for the first, 116 ± 9.6% for the second.

Going from CCCCCCCCCCCCCCCC(=O)O[C@@H]1[C@@H](O)[C@@H](O)[C@@H]([C@H](NC(=O)[C@@H]2C[C@@H](CCC)CN2C)[C@H](C)Cl)O[C@@H]1SC [Clindamycin palmitate HCl] to CCOC(=O)CCC(=O)O[C@H]1[C@H](O[C@@H]2[C@@H](C)[C@H](O[C@H]3C[C@@](C)(OC)[C@@H](O)[C@H](C)O3)[C@@H](C)C(=O)O[C@H](CC)[C@@](C)(O)[C@H](O)[C@@H](C)C(=O)[C@H](C)C[C@@]2(C)O)O[C@H](C)C[C@@H]1N(C)C [Erythromycin Ethylsuccinate], the “cell number in HSV-1-infected wells” value rises from 85.3 ± 3.2% to 118 ± 17%.

Compared with C[C@@H](O)[C@@H]1NC(=O)[C@H](CCCCN)NC(=O)[C@@H](Cc2c[nH]c3ccccc23)NC(=O)[C@H](Cc2ccccc2)NC(=O)[C@@H](NC(=O)[C@H](N)Cc2ccccc2)CSSC[C@@H](C(=O)N[C@H](CO)[C@@H](C)O)NC1=O [Octreotide Acetate], Cc1ccc(C(=O)N(CCCN)[C@@H](c2nc3cc(Cl)ccc3c(=O)n2Cc2ccccc2)C(C)C)cc1 is lower in “cell number in HSV-1-infected wells” value: 96.3 ± 13% for the first, 12.9 ± 5.4% for the second.

Compared with CCn1c(=O)c(-c2cc[nH]n2)cc2c(C)nc(N)nc21, CCCc1ncc(C[n+]2ccccc2C)c(N)n1 [Amprolium HCl] is higher in “cell number in HSV-1-infected wells” value: 79.6 ± 6.9% for the first, 105 ± 10% for the second.

CC1(C)S[C@@H]2[C@H](NC(=O)[C@H](N)c3ccccc3)C(=O)N2[C@H]1C(=O)OCOC(=O)[C@@H]1N2C(=O)C[C@H]2S(=O)(=O)C1(C)C [Sultamicillin] and CC1(C)S[C@@H]2[C@H](NC(=O)[C@H](C(=O)O)c3ccsc3)C(=O)N2[C@H]1C(=O)O [Ticarcillin sodium] are within error of each other in “cell number in HSV-1-infected wells” value: 104 ± 5.9% for the first, 95.4 ± 22% for the second.

COc1cc(S(=O)(=O)O)ccc1O [Sulfogaiacol] and COc1cc2c(cc1Cc1cccc(Cl)c1F)c(=O)c(C(=O)O)cn2[C@H](CO)C(C)C [Elvitegravir (GS-9137, JTK-303)] are within error of each other in “cell number in HSV-1-infected wells” value: 98.6 ± 40% for the first, 105 ± 10% for the second.

Going from O=C(Nc1nc2cccc(-c3ccc(CN4CCS(=O)(=O)CC4)cc3)n2n1)C1CC1 [Filgotinib (GLPG0634)] to Cc1c(Cl)cccc1Nc1ccccc1C(=O)O [Tolfenamic Acid], the “cell number in HSV-1-infected wells” value rises from 76.8 ± 6.2% to 120 ± 2%.

First: CC(C)[C@H](N)C(=O)OCCOCn1cnc2c(=O)nc(N)[nH]c21 [Valaciclovir HCl]
Second: CC(C)[C@H](N)C(=O)OCC(CO)OCn1cnc2c(=O)[nH]c(N)nc21 (some centres undefined) [Valganciclovir HCl]
The “cell number in HSV-1-infected wells” value of the first is lower: 167 ± 22% for the first, 207 ± 2.2% for the second.

First: Nc1nc2c(ncn2COCCO)c(=O)[nH]1 [Aciclovir]
Second: Nc1c(CC(=O)O)cccc1C(=O)c1ccccc1 [Amfenac Sodium Monohydrate]
The “cell number in HSV-1-infected wells” value of the first is higher: 225 ± 2.6% for the first, 115 ± 14% for the second.

First: CS(=O)(=O)Nc1cc2occ(NC=O)c(=O)c2cc1Oc1ccccc1 [Iguratimod]
Second: CC(C)(C)c1cc(C(C)(C)C)c(NC(=O)c2c[nH]c3ccccc3c2=O)cc1O [Ivacaftor (VX-770)]
The “cell number in HSV-1-infected wells” value of the first is higher: 108 ± 15% for the first, 64.8 ± 7% for the second.

Compared with CC(C)OC(=O)CCC/C=C\C[C@@H]1[C@@H](/C=C/[C@@H](O)COc2cccc(C(F)(F)F)c2)[C@H](O)C[C@@H]1O [Travoprost], CN(C)CCOC(c1ccc(Cl)cc1)c1ccccn1 (centres undefined) [CarbinoxaMine Maleate] is higher in “cell number in HSV-1-infected wells” value: 39.8 ± 12% for the first, 148 ± 27% for the second.

C[C@@H](O)[C@H]1C(=O)N2C(C(=O)[O-])=C(SC3Cn4cnc[n+]4C3)[C@H](C)[C@H]12 (some centres undefined) [Biapenem] and C[C@H](CCC(=O)O)[C@H]1CC[C@H]2[C@@H]3C(=O)C[C@@H]4CC(=O)CC[C@]4(C)[C@H]3CC(=O)[C@]12C [Dehydrocholic acid] are within error of each other in “cell number in HSV-1-infected wells” value: 91.1 ± 10% for the first, 89.8 ± 1.7% for the second.

Compared with O=C(O)C(=O)O.[NH-][C@@H]1CCCC[C@H]1[NH-].[Pt+2] [Oxaliplatin], O=C(c1ccc(F)c(F)c1Nc1ccc(I)cc1F)N1CC(O)([C@@H]2CCCCN2)C1 [Cobimetinib (GDC-0973, RG7420)] is lower in “cell number in HSV-1-infected wells” value: 64.1 ± 10% for the first, 32.6 ± 21% for the second.

Going from Clc1ccc2c(c1)CCc1cccnc1C2=C1CCNCC1 [Desloratadine] to Cc1ccc(Cl)c(Nc2ccccc2C(=O)O)c1Cl [Meclofenamate Sodium], the “cell number in HSV-1-infected wells” value rises from 116 ± 6.4% to 156 ± 21%.

First: CC[C@H](C)[C@H](NC(=O)[C@@H]1CCCN1C(=O)CNC(=O)[C@H](Cc1ccccc1)NC(=O)[C@H](CC(N)=O)NC(=O)[C@H](CC(N)=O)NC(=O)[C@H](CO)NC(=O)[C@H](CO)NC(=O)[C@H](Cc1c[nH]cn1)NC(=O)[C@@H](NC(=O)[C@H](CC(C)C)NC(=O)[C@H](Cc1ccccc1)NC(=O)[C@H](CC(N)=O)NC(=O)[C@H](C)NC(=O)[C@H](CC(C)C)NC(=O)[C@H](CCCNC(=N)N)NC(=O)[C@H](CCC(N)=O)NC(=O)[C@@H](NC(=O)[C@H](C)NC(=O)[C@@H]1CSSC[C@H](NC(=O)[C@@H](N)CCCCN)C(=O)N[C@@H](CC(N)=O)C(=O)N[C@@H]([C@@H](C)O)C(=O)N[C@@H](C)C(=O)N[C@@H]([C@@H](C)O)C(=O)N1)[C@@H](C)O)C(C)C)C(=O)N[C@@H](CC(C)C)C(=O)N1CCC[C@H]1C(=O)N1CCC[C@H]1C(=O)N[C@H](C(=O)N[C@@H](CC(N)=O)C(=O)N[C@H](C(=O)NCC(=O)N[C@@H](CO)C(=O)N[C@@H](CC(N)=O)C(=O)N[C@H](C(=O)N[C@@H](Cc1ccc(O)cc1)C(N)=O)[C@@H](C)O)C(C)C)[C@@H](C)O [Pramlintide Acetate]
Second: Cc1cccc(Nc2ccccc2C(=O)O)c1C [Mefenamic Acid]
The “cell number in HSV-1-infected wells” value of the first is higher: 134 ± 20% for the first, 94.2 ± 6% for the second.
